Source: the supplement of paper PMC10849652
Of roughly 7,900 targets only a part is listed; those with a hit were picked by preference. About 0.6% of all pairs of compound and target were hits.

Key:
Assay in all cases: log2 fold change, soluble protein after heating vs DMSO (PISA); higher = thermal stabilisation; K562 cells, 10 uM, 30 min; active = over 0.2 and 3.5 SD of the protein, either way, in both replicates (recomputed)
[1] = compound: CC[C@@H]1C(=O)N(C)c2cnc(Nc3ccc(C(=O)NC4CCN(C)CC4)cc3OC)nc2N1C1CCCC1
In short: (§1)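 Aliquots of K562 cells (2×10^6 cells/mL) treated with 10 μM compound for 30 min were heated for 3 min over 48°C-58°C. After pooling and extraction in PBS with 0.5% NP-40 at 4°C, soluble protein from a 21,000xg, 90 min spin was quantified by TMTpro 16plex LC-MS/MS with channel sums equalised. Thermal stability is expressed against control samples, from duplicates, as a log2 fold change.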

[2] = compound: CC[C@@H]1C(=O)N(C)c2cnc(Nc3ccc(C(=O)N[C@H]4CC[C@H](N5CCN(CC6CC6)CC5)CC4)cc3OC)nc2N1C(C)C [volasertib]
In short: as §1

[3] = compound: CC[C@H](C)N1C=C(C2=C(C=C(C=C21)C3=CN=C(C=C3)N4CCNCC4)C(=O)NCC5=C(C=C(NC5=O)C)C)C
In short: as §1

[4] = compound: CC[C@H](C)[C@@H](C(=O)N[C@@H]([C@@H](C)O)C(=O)N[C@@H](CC(C)C)C(=O)[C@]1(CO1)C)NC(=O)[C@H]([C@@H](C)CC)N(C)C(=O)C [epoxomicin]
In short: as §1

[5] = compound: CCn1c(C(=O)N(C2CC2)C2CC2)cc2c3c(ncn3C)c(Nc3cc(C)n(C)n3)nc21
In short: as §1

[6] = compound: CCn1cc(-c2ccnc3[nH]c(-c4cccc(CN(C)C)c4)cc23)c(-c2ccc(NC(=O)N(C)C)cc2)n1
In short: as §1

[7] = compound: CN(C)CC(=O)Nc1ccc2[nH]c(=O)c3ccccc3c2c1
In short: as §1

[8] = compound: CN(CCOC1=CC=C(C=C1)C[C@H]2C(=O)NC(=O)S2)C3=CC=CC=N3 (racemic) [rosiglitazone]
In short: as §1

[9] = compound: CN1C2=C(C3=C1C(=O)N(N=C3)CC4=CC(=CC=C4)N)SC(=C2)S(=O)C
In short: as §1

[10] = compound: CN1CCC(CNc2ccc3ncc(-c4cccc(OC(F)(F)F)c4)n3n2)CC1
In short: as §1

[11] = compound: CN1CCN(CCOc2cc(OC3CCOCC3)c3c(Nc4c(Cl)ccc5c4OCO5)ncnc3c2)CC1 [saracatinib]
In short: as §1

[12] = compound: CN1CCN(c2nc(C3=C(c4c[nH]c5ccccc45)C(=O)NC3=O)c3ccccc3n2)CC1 [sotrastaurin]
In short: as §1

[13] = compound: CN1CC[C@H](c2c(O)cc(O)c3c(=O)cc(-c4ccccc4Cl)oc23)[C@H](O)C1 [alvocidib]
In short: as §1

[14] = compound: CN1CCc2c(c3ccccc3n2Cc2ccc(C(=O)NO)cc2)C1 [Tubastatin A]
In short: as §1

[15] = compound: CNC(=O)C1=CC=CC=C1NC2=NC(=NC=C2Cl)NC3=C(C=C(C=C3)N4CCOCC4)OC
In short: as §1

[16] = compound: CNC(=O)c1ccc(Nc2ncc(C(F)(F)F)c(NCc3nccnc3N(C)S(C)(=O)=O)n2)cc1 [defactinib]
In short: as §1

[17] = compound: CNCc1ccc(-c2[nH]c3cc(F)cc4c3c2CCNC4=O)cc1 [rucaparib]
In short: as §1

[18] = compound: CNc1nc(-c2ccc3c(N)n[nH]c3c2)cc(N2C[C@@H](C(=O)NC3CCCCC3)CC[C@H]2C)n1
In short: as §1

[19] = compound: COC(=O)N[C@@H](C)CNc1nccc(-c2cn(C(C)C)nc2-c2cc(Cl)cc(NS(C)(=O)=O)c2F)n1 [encorafenib]
In short: as §1

[20] = compound: COC(=O)[C@H](CCSC)NC(=O)C1=C(C=C(C=C1)NC[C@H](CS)N)C2=CC=CC=C2
In short: as §1

Measured: log2 fold change

CHCHD2 (UniProt Q9Y6H1)
Chain of UniProt Q9Y6H1 (Q9Y6H1 whole entry, looked up): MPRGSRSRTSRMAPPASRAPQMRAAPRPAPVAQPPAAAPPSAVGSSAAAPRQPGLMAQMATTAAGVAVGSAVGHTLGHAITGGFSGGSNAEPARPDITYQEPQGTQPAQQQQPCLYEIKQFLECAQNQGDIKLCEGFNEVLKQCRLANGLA
inactive: [1] 0.04 | [2] 0.103 | [3] -0.034 | [4] 0.026 | [5] -0.027 | [6] -0.055 | [7] -0.004 | [8] 0.04 | [9] -0.058 | [10] 0.044 | [11] 0 | [12] -0.031 | [13] 0.027 | [14] -0.058 | [15] 0.087 | [16] -0.002 | [17] -0.065 | [18] -0.049 | [19] -0.01 | [20] 0.061

CKB (UniProt P12277)
Chain of UniProt P12277 (P12277 whole entry, looked up): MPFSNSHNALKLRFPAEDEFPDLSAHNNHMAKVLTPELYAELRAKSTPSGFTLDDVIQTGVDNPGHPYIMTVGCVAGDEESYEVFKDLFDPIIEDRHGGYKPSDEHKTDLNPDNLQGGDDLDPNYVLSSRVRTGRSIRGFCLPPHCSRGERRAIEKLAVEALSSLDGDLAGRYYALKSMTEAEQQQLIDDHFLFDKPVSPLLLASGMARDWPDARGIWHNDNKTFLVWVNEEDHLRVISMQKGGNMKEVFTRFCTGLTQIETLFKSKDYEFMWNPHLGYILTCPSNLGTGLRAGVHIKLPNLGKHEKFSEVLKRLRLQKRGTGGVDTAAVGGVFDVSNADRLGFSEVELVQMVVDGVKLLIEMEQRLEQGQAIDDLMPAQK
inactive: [1] 0.002 | [3] 0.008 | [4] 0.044 | [5] 0.01 | [6] -0.108 | [7] 0.009 | [8] 0.03 | [9] -0.111 | [10] -0.056 | [11] -0.041 | [12] 0.019 | [13] -0.089 | [14] -0.004 | [15] -0.016 | [16] -0.006 | [17] -0.059 | [18] 0.043 | [19] 0.015 | [20] -0.011
active: [2] 0.265

CEPT1 (UniProt Q9Y6K0)
inactive: [1] -0.186 | [2] -0.231 | [3] -0.066 | [4] -0.043 | [5] 0.039 | [6] -0.025 | [7] 0.059 | [8] 0.067 | [9] -0.072 | [10] 0.03 | [11] 0.015 | [12] 0.033 | [13] 0.029 | [14] 0.042 | [15] 0.001 | [16] -0.005 | [17] -0.126 | [18] -0.056 | [19] 0.052 | [20] -0.056

CRKL (UniProt P46109)
inactive: [1] -0.012 | [2] -0.039 | [3] 0.007 | [4] 0 | [5] 0.008 | [6] 0 | [7] 0.012 | [8] 0.017 | [9] 0 | [10] -0.016 | [12] 0.003 | [13] -0.044 | [14] 0.003 | [15] -0.01 | [16] -0.052 | [17] -0.001 | [18] 0 | [19] 0.016 | [20] 0.008
active: [11] -1.42

CIT isoform 4 (UniProt O14578)
inactive: [1] 0.068 | [2] -0.225 | [3] 0.134 | [4] 0.017 | [5] -0.041 | [6] -0.033 | [7] -0.037 | [8] 0.057 | [9] 0 | [10] -0.033 | [11] -0.044 | [12] -0.033 | [13] 0.001 | [14] 0.074 | [15] 0.054 | [16] -0.034 | [17] -0.202 | [18] -0.055 | [19] -0.025 | [20] -0.001

CHAC2 (UniProt Q8WUX2)
Chain of UniProt Q8WUX2 (Q8WUX2 whole entry, looked up): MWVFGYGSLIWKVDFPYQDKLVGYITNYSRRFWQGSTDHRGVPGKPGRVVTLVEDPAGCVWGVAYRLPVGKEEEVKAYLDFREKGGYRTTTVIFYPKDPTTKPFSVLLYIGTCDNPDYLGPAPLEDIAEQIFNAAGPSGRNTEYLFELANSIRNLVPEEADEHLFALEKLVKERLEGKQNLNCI
inactive: [2] -0.227 | [3] 0.035 | [4] -0.025 | [5] 0.039 | [6] -0.03 | [7] 0.002 | [8] 0.028 | [9] -0.04 | [10] 0.041 | [11] -0.016 | [12] -0.028 | [13] -0.075 | [14] -0.02 | [15] -0.02 | [16] -0.07 | [17] 0.122 | [18] -0.05 | [19] 0.237 | [20] 0.025
active: [1] -0.343

CASP3 (UniProt P42574)
inactive: [1] 0.012 | [2] 0.014 | [3] -0.033 | [5] 0 | [6] 0.018 | [7] -0.021 | [8] 0.014 | [9] -0.097 | [10] 0.019 | [11] 0.107 | [12] 0.048 | [13] 0.005 | [14] 0.066 | [15] -0.024 | [16] -0.002 | [17] -0.062 | [18] 0.001 | [19] -0.014 | [20] -0.004
active: [4] 0.273

CPSF1 (UniProt Q10570)
Chain of UniProt Q10570 (Q10570 whole entry, looked up): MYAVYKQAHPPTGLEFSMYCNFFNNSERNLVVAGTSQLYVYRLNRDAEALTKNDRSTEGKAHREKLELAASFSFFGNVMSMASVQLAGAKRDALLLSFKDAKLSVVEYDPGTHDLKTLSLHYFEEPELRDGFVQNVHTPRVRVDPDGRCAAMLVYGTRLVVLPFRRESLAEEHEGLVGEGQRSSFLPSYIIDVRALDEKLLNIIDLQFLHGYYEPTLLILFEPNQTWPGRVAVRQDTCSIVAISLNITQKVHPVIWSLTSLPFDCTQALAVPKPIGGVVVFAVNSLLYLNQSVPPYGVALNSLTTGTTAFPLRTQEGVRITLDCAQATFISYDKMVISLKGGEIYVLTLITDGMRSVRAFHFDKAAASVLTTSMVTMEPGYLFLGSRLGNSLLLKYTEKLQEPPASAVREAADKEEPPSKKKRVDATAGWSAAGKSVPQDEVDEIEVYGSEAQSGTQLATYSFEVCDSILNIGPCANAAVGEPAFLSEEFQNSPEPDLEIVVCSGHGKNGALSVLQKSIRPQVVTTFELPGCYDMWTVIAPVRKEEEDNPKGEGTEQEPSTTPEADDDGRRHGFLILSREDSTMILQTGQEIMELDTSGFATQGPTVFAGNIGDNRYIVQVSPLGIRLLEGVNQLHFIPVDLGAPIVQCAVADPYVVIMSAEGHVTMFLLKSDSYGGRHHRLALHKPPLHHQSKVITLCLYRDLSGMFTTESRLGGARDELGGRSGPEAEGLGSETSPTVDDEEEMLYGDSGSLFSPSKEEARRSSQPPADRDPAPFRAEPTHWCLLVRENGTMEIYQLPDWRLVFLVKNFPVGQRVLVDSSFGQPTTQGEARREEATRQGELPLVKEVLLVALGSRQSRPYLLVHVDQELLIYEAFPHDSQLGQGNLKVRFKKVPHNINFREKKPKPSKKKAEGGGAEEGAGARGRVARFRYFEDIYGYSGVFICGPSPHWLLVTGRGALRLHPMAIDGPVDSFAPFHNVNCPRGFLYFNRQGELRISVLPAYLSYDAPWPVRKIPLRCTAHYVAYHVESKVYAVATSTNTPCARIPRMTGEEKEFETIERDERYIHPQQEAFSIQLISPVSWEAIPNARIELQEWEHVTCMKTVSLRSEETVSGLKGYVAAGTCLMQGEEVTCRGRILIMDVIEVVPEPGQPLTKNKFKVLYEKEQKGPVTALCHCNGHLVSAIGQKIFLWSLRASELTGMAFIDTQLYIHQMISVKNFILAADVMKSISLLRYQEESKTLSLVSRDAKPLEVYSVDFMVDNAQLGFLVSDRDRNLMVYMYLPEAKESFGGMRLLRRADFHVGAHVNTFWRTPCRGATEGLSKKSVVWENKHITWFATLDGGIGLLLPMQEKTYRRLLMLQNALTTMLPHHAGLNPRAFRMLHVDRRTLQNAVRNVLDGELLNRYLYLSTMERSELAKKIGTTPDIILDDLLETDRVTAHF
inactive: [1] 0.053 | [2] -0.105 | [3] 0.031 | [4] -0.038 | [5] -0.02 | [6] 0.026 | [7] -0.104 | [8] 0.011 | [9] 0.116 | [10] 0.165 | [11] 0.024 | [12] -0.01 | [13] 0.045 | [14] -0.02 | [15] -0.05 | [16] 0.038 | [17] 0.018 | [18] -0.061 | [19] -0.048 | [20] -0.032

CDK12 (UniProt Q9NYV4)
Chain of UniProt Q9NYV4 (Q9NYV4 whole entry, looked up): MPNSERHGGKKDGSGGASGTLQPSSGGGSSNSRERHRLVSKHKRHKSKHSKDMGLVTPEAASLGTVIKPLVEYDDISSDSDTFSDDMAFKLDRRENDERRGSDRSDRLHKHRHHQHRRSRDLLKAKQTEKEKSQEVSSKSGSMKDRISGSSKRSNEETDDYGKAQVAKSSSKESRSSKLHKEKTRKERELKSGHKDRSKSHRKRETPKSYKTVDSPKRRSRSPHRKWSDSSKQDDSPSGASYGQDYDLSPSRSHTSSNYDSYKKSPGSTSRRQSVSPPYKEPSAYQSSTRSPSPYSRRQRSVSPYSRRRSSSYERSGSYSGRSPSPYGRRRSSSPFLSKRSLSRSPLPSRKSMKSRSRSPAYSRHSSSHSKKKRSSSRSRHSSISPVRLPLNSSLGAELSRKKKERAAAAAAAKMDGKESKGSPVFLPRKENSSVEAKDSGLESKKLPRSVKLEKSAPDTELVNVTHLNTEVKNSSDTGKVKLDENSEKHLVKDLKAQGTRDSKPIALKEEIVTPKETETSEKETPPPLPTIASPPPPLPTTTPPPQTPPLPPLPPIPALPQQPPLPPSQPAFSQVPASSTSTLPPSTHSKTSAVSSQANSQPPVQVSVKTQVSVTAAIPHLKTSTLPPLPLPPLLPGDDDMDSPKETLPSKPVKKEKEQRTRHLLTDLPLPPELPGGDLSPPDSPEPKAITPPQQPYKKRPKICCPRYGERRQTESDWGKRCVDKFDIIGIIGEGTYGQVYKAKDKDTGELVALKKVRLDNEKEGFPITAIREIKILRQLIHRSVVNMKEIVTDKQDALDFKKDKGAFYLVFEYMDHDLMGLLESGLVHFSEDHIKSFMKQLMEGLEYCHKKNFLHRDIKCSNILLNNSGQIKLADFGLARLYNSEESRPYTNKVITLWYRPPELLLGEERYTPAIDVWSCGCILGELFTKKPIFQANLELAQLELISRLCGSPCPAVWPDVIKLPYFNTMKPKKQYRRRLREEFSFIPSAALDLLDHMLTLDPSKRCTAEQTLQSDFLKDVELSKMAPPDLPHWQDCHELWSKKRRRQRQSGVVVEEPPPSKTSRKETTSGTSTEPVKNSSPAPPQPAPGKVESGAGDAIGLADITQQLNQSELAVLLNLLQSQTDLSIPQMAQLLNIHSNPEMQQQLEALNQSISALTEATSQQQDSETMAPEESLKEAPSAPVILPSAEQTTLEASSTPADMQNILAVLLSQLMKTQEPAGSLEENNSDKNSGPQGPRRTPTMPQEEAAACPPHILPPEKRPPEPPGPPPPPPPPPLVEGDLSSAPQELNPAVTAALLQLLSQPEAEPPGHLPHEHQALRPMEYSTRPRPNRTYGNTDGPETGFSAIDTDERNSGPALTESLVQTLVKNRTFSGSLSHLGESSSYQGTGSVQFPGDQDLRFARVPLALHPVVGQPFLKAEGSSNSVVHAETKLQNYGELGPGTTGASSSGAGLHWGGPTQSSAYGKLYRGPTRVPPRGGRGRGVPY
inactive: [1] 0.147 | [2] 0.237 | [3] 0.016 | [4] -0.363 | [5] -0.005 | [6] 0.041 | [7] -0.027 | [8] -0.101 | [9] 0.392 | [10] -0.102 | [11] -0.113 | [12] -0.406 | [13] 0.122 | [14] 0.165 | [15] -0.309 | [16] -0.052 | [17] 0.072 | [18] 0.003 | [19] 0.09 | [20] 0.157

CCNK isoform 4 (UniProt O75909)
inactive: [1] 0.099 | [2] 0.045 | [3] -0.018 | [4] -0.254 | [5] 0.025 | [6] 0.129 | [7] -0.051 | [8] -0.038 | [9] 0.105 | [10] 0.032 | [11] -0.072 | [12] 0.135 | [13] 0.022 | [14] 0.057 | [15] -0.147 | [16] 0.043 | [17] 0.066 | [18] -0.019 | [19] 0.029 | [20] 0.003

CBS (UniProt P35520)
Chain of UniProt P35520 (P35520 whole entry, looked up): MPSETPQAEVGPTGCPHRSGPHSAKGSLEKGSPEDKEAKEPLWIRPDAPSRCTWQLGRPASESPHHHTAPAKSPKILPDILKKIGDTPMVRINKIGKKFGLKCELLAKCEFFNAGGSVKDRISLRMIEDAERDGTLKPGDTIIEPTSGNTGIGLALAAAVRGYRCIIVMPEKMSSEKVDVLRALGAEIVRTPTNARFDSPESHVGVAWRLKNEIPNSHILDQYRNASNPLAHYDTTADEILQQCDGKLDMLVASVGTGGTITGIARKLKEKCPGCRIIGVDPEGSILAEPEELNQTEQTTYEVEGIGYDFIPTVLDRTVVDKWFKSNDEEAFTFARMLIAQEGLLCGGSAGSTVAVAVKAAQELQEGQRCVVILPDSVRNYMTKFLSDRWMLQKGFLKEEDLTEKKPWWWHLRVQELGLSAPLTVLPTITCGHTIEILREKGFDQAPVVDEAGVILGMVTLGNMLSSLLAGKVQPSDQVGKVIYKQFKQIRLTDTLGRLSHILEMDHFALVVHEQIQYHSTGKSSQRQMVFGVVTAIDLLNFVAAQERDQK
inactive: [1] 0.007 | [2] 0.036 | [3] -0.049 | [4] 0.035 | [5] -0.019 | [6] 0.02 | [7] -0.012 | [8] 0.012 | [9] -0.073 | [10] -0.03 | [11] -0.009 | [12] 0.011 | [13] -0.035 | [14] -0.069 | [15] -0.021 | [16] 0.003 | [17] -0.061 | [18] -0.03 | [19] -0.001 | [20] -0.013

CNN3 (UniProt Q15417)
Chain of UniProt Q15417 (Q15417 whole entry, looked up): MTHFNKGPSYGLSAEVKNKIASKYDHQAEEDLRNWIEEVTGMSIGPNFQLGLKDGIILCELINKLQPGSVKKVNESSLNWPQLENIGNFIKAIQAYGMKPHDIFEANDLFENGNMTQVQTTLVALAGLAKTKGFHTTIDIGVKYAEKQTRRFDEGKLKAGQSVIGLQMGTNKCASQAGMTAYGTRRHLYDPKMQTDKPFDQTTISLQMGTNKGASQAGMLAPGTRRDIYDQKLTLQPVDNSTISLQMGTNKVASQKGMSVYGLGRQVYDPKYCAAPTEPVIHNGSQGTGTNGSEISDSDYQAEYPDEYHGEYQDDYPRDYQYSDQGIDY
active: [2] -0.368
inactive: [1] -0.08 | [3] 0.072 | [4] 0.066 | [5] 0.005 | [6] 0.008 | [7] 0.106 | [8] 0.058 | [9] -0.018 | [10] -0.055 | [11] 0.063 | [12] -0.122 | [13] -0.017 | [14] 0.02 | [15] 0.036 | [16] -0.13 | [17] 0.048 | [18] 0.008 | [19] 0.009 | [20] 0

CDC42BPB (UniProt Q9Y5S2)
inactive: [1] 0.171 | [2] 0.051 | [3] -0.105 | [4] -0.065 | [5] 0.008 | [6] 0.062 | [7] 0.046 | [8] 0.049 | [9] 0.048 | [10] -0.195 | [11] -0.089 | [12] -0.152 | [13] 0.009 | [14] 0.055 | [15] 0.021 | [16] -0.119 | [17] 0.146 | [18] -0.046 | [19] -0.029 | [20] -0.032

CCNH (UniProt P51946)
Chain of UniProt P51946 (P51946 whole entry, looked up): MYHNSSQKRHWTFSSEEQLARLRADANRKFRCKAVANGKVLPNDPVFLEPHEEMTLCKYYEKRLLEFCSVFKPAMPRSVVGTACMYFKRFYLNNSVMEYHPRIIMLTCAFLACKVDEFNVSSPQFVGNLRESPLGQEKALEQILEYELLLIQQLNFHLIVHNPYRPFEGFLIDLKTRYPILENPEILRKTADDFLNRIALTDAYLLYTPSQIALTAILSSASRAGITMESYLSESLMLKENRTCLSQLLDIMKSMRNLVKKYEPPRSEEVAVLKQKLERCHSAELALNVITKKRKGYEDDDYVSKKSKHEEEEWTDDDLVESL
inactive: [1] -0.034 | [2] -0.028 | [3] 0.021 | [4] -0.024 | [5] -0.004 | [6] 0.046 | [7] -0.019 | [8] -0.001 | [9] -0.069 | [10] 0.005 | [11] 0.094 | [12] -0.019 | [13] -0.014 | [14] -0.001 | [15] -0.037 | [16] -0.037 | [17] 0.036 | [18] -0.044 | [19] -0.031 | [20] 0.033

COA6 isoform 2 (UniProt Q5JTJ3)
Chain of UniProt Q5JTJ3 (Q5JTJ3 whole entry, looked up): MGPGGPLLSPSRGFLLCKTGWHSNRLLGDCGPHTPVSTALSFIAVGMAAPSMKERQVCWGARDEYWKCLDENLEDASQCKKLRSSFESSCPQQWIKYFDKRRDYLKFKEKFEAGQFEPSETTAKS
inactive: [1] 0.045 | [2] 0.04 | [3] -0.004 | [4] 0.079 | [5] -0.069 | [6] 0.045 | [7] -0.023 | [8] -0.055 | [9] -0.16 | [10] 0.022 | [11] 0.175 | [12] 0.063 | [13] 0.012 | [14] 0.07 | [15] 0.354 | [16] -0.022 | [17] -0.068 | [18] 0.138 | [19] -0.055 | [20] 0.072

CD53 (UniProt P19397)
inactive: [1] 0.183 | [2] -0.103 | [3] -0.049 | [4] -0.02 | [5] 0.004 | [6] -0.092 | [7] -0.007 | [8] 0.074 | [9] -0.051 | [10] -0.06 | [11] -0.22 | [12] 0.087 | [13] -0.06 | [14] 0.009 | [15] -0.21 | [16] -0.069 | [17] -0.032 | [18] 0.125 | [19] -0.006 | [20] 0.051
